Hits are enriched below; roughly 7.4% of the tested compounds scored in any of these assays.
NPC1 promoter act = qHTS Assay for NPC1 Promoter Activators | Huh7 NPC1 promoter luciferase reporter, 24 h | Potency, µM (titrated, usually from 9.22 µM), for inactives: top-dose activation, usual class: activators | 320,000 compounds, 2.4% hits | AID 485313, 2010; also: % of control where 0% means no effect; nearly all actives have a fitted effect of over 60% in size
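Luminescence from an NPC1 promoter-driven luciferase reporter in stably transfected Huh7 cells was measured after 24 h compound treatment at 37 °C, followed by 10 min ambient incubation with luciferase detection reagent.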
ELG1 genotox = qHTS screen for small molecules that induce genotoxicity in human embryonic kidney (HEK293T) cells expressing luciferase-tagged ELG1; HEK293T ELG1-luciferase reporter, luminescence, 16 h; Potency, µM (series often up to 46 µM), without a hit: at the top dose activity change, positive = activation, actives largely listed as activators; 330,000 compounds, 1.3% hits; also: % of control where 0% means no effect; nearly all actives have a fitted effect of over 60% in size
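HEK293T cells expressing luciferase-tagged ELG1 were exposed to compound or DMSO vehicle for 16 hr at 37 °C and 5% CO2. Luciferase activity was then measured with ONE-Glo after 30 min at room temperature.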
Rab9 promoter act = qHTS Assay for Rab9 Promoter Activators; Huh7 Rab9 promoter-luciferase reporter, luminescence, 24 h; Potency, µM (top dose mostly 9.22 µM), for the others: at the top dose activation, negative = inhibition, most hits filed as activators; 320,000 compounds, 2.8% hits; also: % of control where 0% means no effect; nearly all actives have a fitted effect of over 60% in size
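Cells were plated at 1500 per well in reduced-serum medium with 10% FBS and left 2 h. Compound in DMSO was then added for 24 h at 37 °C. Reporter signal was read by luminescence after 10 min with luciferase detection reagent.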
FLuc counter = qHTS profiling assay for firefly luciferase inhibitor/activator using purifed enzyme and Km concentrations of substrates (counterscreen for miR-21 project) | Luciferin 4-monooxygenase (Photinus pyralis), P08659 | purified FLuc, Km substrates, luminescence inhibition | AID 588342, 2011 | Potency, µM (titrated, usually from 57.5 µM), inactives show at the highest dose activity change, negative = inhibition, hits mostly inhibitors | 360,000 compounds, 6.9% hits;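 also: plate controls were vehicle for no effect and reference inhibitor for full effect; nearly all actives have a fitted effect of over 55% in size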
Target sequence (P08659 whole entry, looked up): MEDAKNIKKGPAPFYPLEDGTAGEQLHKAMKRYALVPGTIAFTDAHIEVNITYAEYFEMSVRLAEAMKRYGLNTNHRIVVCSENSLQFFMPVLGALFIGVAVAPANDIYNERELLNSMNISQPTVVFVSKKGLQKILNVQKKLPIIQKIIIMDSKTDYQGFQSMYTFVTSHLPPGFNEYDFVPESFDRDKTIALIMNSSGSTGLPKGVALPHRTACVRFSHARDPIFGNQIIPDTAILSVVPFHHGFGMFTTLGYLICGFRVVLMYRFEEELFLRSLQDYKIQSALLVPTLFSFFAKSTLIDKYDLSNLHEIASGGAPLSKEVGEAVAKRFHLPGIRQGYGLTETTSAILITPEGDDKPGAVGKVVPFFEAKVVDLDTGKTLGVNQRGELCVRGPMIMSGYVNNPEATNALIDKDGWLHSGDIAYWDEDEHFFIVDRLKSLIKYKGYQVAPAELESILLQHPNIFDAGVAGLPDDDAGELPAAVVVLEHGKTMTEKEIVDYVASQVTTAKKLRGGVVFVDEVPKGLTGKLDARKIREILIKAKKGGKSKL
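Biochemical qHTS of compounds, final roughly 60 µM downward over six points, against 10 nM purified firefly luciferase using Km concentrations of substrates (10 uM D-luciferin, 10 uM ATP) in Tris acetate pH 7.5 buffer; luminescence output.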
SMN2 splice up = qHTS Assay for Enhancers of SMN2 Splice Variant Expression; HEK293 SMN2-luciferase splicing reporter, luminescence, 30-36 h; AID 1458, 2008; 210,000 compounds, 2.8% hits; Potency, µM (highest dose often 46.1 µM), without a hit: at the highest dose activity change, positive = activation, hits mostly activators; also: % of control where 0% means no effect; nearly all actives have a fitted effect of over 55% in size
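qHTS luciferase splicing reporter: luminescence rises when SMN2 exon 7 is included in transfected HEK293 cells. Compound exposure lasted 30-36 h at 37C, with 4.5 mM final sodium butyrate as control, followed by a ONE-Glo read.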
KinaseGlo FLuc = Counterscreen for Luciferase (Kinase-Glo TM) Inhibition. Kinase-Glo luciferase, ATP luminescence, 8 min. Potency, µM (series often up to 38.3 µM), for inactives: at the top dose activity change, negative = inhibition, most hits filed as inhibitors. 200,000 compounds, 0.28% hits. AID 1379, 2008; also: % is scaled to controls: 0 for no effect and ±100 for the full control effect; nearly all actives have a fitted effect of over 60% in size
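Substrate mix (final 50 mM imidazole pH 7.2, 50 mM KCl, 7 mM MgCl2, 10 uM ATP, 0.01% Tween 20, 0.05% BSA) plus pin-tool compound, then Kinase-Glo detection mix; 8 min ambient, luminescence read.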
* hit, by the source's call; ? = inconclusive; . = no result given; [ ] = dose if it differs, or a comment. Calls follow the shape of the dose curve; as a rule, active = well fitted curve in the direction sought with a large enough effect; inconclusive = small, poorly fitted or top-dose-only effect, or another doubt; inactive = no such curve, though single readings can be large; an effect the other way counts as inactive or inconclusive. Potency is read from the fitted curve at half-maximal effect.

SMILES	NPC1 promoter act	ELG1 genotox	Rab9 promoter act	FLuc counter	SMN2 splice up	KinaseGlo FLuc
Cc1ccc(-n2nc(C)c(/C=N/NC(=O)c3cccnc3)c2Cl)cc1	-3%	-2%	-1%	?	13%	3%
C[C@H](CC(=O)O)C(C(=O)O)C(=O)O	.	.	.	.	-22%[9.22 µM]	-9%[7.66 µM]
Cc1cccc(/C(N)=N/OC(=O)c2cccc3ccccc23)c1	3.5µM*	15%	4µM*	4.3µM*	.	.
O=C(N/N=C(\c1ccccc1)c1ccccn1)c1cccc([N+](=O)[O-])c1	-25%	?	-7%	0%	-108%	-1%
COc1ccccc1N1C(=O)C2C(c3ccc(F)cc3)NN(C(=O)c3ccc(C)cc3)C2C1=O (stereo not drawn)	-1%	-6%	-1%	-2%	3%	1%
CCCCCCCCCCCCCCC1CO1 (stereo not drawn)	.	.	.	.	-8%	.
Cc1cccc(-c2nnc(-c3cccc(NC(=O)Cc4cccs4)c3)o2)c1	2%	0%	-2%	12µM*	27%	7%
CCCCCc1nnc(NC(=O)C2CCCO2)s1 (stereo not drawn)	28%	13µM*	?	?	?	-2%
C=CCN(CC=C)CCOc1cc(C)ccc1[N+](=O)[O-]	-2%	-2%	2%	4%	-2%	-2%
CN(CC(=O)Nc1cccc(F)c1)C(=O)CCCNC(=O)c1ccc(Cl)cc1	?	13%	?	12µM*	.	.
COc1ccc(OCC(=O)N/N=C/c2ccncc2)cc1	-3%	1%	12%	-13%	5%	-5%
Cc1[nH]n(-c2ccccc2)c(=O)c1N=Nc1cccc(C(=O)O)c1	?	?	1.1µM*	0.27µM*	.	.
OC1(C(F)(F)F)CC(c2ccc3ccccc3c2)=NO1 (stereo not drawn)	3%	?	-2%	19µM*	.	.
COc1ccc(C(=O)Nn2c(SCC(=O)N3CCC(C)CC3)nc3ccccc3c2=O)cc1	0.4µM*	?	.	0.67µM*	-79%	13µM*
C/C(=N\NC(=O)c1nnn(-c2nonc2N)c1C(C)C)c1ccncc1	16%	-5%	-13%	0%	.	.
CCCCc1ccc(-c2csc(/C(C#N)=C\c3ccco3)n2)cc1	-1%	1%	-1%	-23%	-25%	4%
Cc1ccc(NC(=O)COC(=O)C2CC2)cc1Cl	-2%	3%	1%	15µM*	.	.
COc1cc2ccccc2nn1	-6%	-3%	-3%	5%	.	.
COc1ccccc1C(=O)NCC(=O)NC(C)CCc1ccccc1 (stereo not drawn)	2%	8%	-7%	3µM*	.	.
c1ccc(-n2cnc3cc(NCc4ccco4)ccc32)cc1	?	?	?	9.5µM*	13µM*	1%
O=C(COc1ccccc1)Nc1nnc(S(=O)(=O)N2CCCC2)s1	-5%	-1%	-12%	2%	.	.
CSc1ccccc1C(=O)Nc1ccc2c(c1)OCO2	0%	7%	7%	?	?	-9%
CC(C)OC(=O)c1cccc(C(=O)Oc2ccc(Br)cc2)n1	-4%	0%	-5%	9.5µM*	1%	-5%
CN(C)/C=C1\C(=O)N(c2ccc(Cl)cc2)CS1(=O)=O	3.2µM*	?	?	17µM*	29%	-9%
O=C(Nc1ccncc1)c1ccc(Cl)cc1	-3%	-7%	2%	?	.	.
COc1cc(OC)c(OC)cc1CCC(C)NC(=O)Cc1ccccc1 (stereo not drawn)	-1%	3%	0%	-1%	.	.
COc1ccc2[nH]c(C(=O)O)c(NS(=O)(=O)c3ccc(C)cc3C)c2c1	1%	-1%	-1%	3%	.	.
CCn1c(SCC(=O)N(C)CC(=O)Nc2cccc(OC)c2)nnc1-c1ccco1	1%	2%	-10%	-2%	.	.
